Test results reported in PubChem BioAssay (NCATS).
Inconclusive results are not listed. Entries that show only a call come without a potency. The source made the active and inactive calls. The call rests on the fitted dose curve; in most records, active means well fitted curve in the direction sought with a large enough effect; inconclusive means small, poorly fitted or top-dose-only effect, or another doubt; inactive means no such curve, though single readings can be large; an effect the other way counts as inactive or inconclusive.

Key:
[1] = biological target: Aldehyde dehydrogenase, mitochondrial (Homo sapiens) (UniProt P05091); experiment: qHTS for Inhibitors of the Aldehyde Dehydrogenase Family (ALDH2) Primary screen (AID 2061308); conditions: ALDH2 enzyme inhibition qHTS, 1536-well; series mostly up to 56 µM; further: nearly all actives have a fitted effect of over 55% in size
[2] = biological target: Retinaldehyde dehydrogenase 3 (Homo sapiens) (UniProt P47895); experiment: qHTS for Inhibitors of the Aldehyde Dehydrogenase Family (ALDH1A3) Primary screen (AID 2061315); conditions: ALDH inhibition qHTS; series mostly up to 56 µM

| Compound | Potency [1] | Potency [2] |
| --- | --- | --- |
| O=c1[nH]c2ccc(S(=O)(=O)N3CCN(S(=O)(=O)c4c(F)cccc4F)CC3)cc2[nH]c1=O | inactive | inactive |
| CC(C)c1ccccc1-c1nc(NCc2ccc(-c3cccnc3)cc2)c2[nH]cnc2n1 | inactive | inactive |
| O=C(O)c1ccc(CSc2nnc(-c3cccc([S+](=O)([O-])NC4CCCC4)c3)n2-c2ccccc2)cc1 | inactive | inactive |
| CC(C)(C)OC(=O)NCC(=O)NNC(=O)c1nc2ccccc2[nH]1 | inactive | inactive |
| Cc1ccc(-c2nnc(NC(=O)Nc3ccc4ccccc4c3)s2)cc1 | inactive | inactive |
| O=S(=O)(c1ccsc1)N1CCN(c2nc(-c3cccs3)nc3ccccc23)CC1 | inactive | inactive |
| CC(C)(C)OC(=O)NCCCNc1ncnc2ccc(-c3ccc4c(c3)OCO4)cc12 | inactive | inactive |
| CCN(CC)CCCCn1c(-c2ccccc2)nc2c(N(CCOC)CCOC)nc(C)nc21 | inactive | inactive |
| O=S1(=O)N=C(Oc2cccc(C(F)(F)F)c2)c2ccccc21 | inactive | inactive |
| Cc1ccc(NS(=O)(=O)c2cc3c(cc2-c2cn[nH]c2)NC(=O)CO3)cc1C | inactive | inactive |
| Cc1cc2c(s1)c1cnn(Cc3ccccc3F)c(=O)c1n2Cc1ccccc1F | inactive | inactive |
| CCC(=O)NC(c1ccco1)c1cc([N+](=O)[O-])c2cccnc2c1O (stereo not drawn) | inactive | inactive |
| O=C(Nc1ccccc1F)c1ccc(O)c2ncccc12 | inactive | inactive |
| O=C([C@@H](Cc1ccc(O[S+](=O)([O-])c2ccccn2)cc1)N[S+](=O)([O-])c1cccc2cccnc12)N1CCN(c2ccccc2)CC1 | inactive | inactive |
| Cc1ccc(OCCn2c(CCNC(=O)C3CCN(C(=O)OC(C)(C)C)CC3)nc3ccccc32)cc1 | inactive | inactive |
| O=C(Nc1nnc(-c2ccncc2)s1)Oc1ccc2ccccc2c1 | inactive | inactive |
| O=C(NCCCc1ccccc1)C1CCN(c2nc(-c3ccc(Br)cc3)cs2)CC1 | inactive | inactive |
| Cc1csc(CNc2ncnc3ccc(-c4ccc5c(c4)OCCO5)cc23)c1 | inactive | inactive |
| c1nc(N2CCC(N3CCCC3)CC2)c2cc(-c3ccc4c(c3)OCO4)ccc2n1 | inactive | inactive |
| C[C@@H](N)C(=O)Nc1cccc(-c2nn3c(=O)cc(N4CCNCC4)nc3s2)c1 | inactive | inactive |

| Compound | Potency [1] | Potency [2] |
| --- | --- | --- |
| Cc1noc(C)c1-c1ccc2ncnc(NCC3CCN(C)CC3)c2c1 | inactive | inactive |
| O=C(O)c1cccc2c1C(=O)N(c1ccccc1)C2 | inactive | inactive |
| C=C[C@H](/C=C\c1ccc(O)cc1)c1ccc(O)cc1 | inactive | inactive |
| O=c1[nH]c2ccc(S(=O)(=O)N3CCN(S(=O)(=O)c4ccc5c(c4)OCCO5)CC3)cc2[nH]c1=O | inactive | inactive |
| CCC1CCC2(C1)N=C(Nc1nc3ccccc3o1)NC1=C2C(=O)CCC1 (stereo not drawn) | inactive | inactive |
| O=C(O)c1ccc(-c2nn3c(=O)cc(N4CCNCC4)nc3s2)cc1 | inactive | inactive |
| Cc1cc(Nc2ncc3cc(-c4c(Cl)cccc4Cl)c(=O)n(C)c3n2)ccc1F | inactive | inactive |
| COc1c(Cl)cccc1NC(=O)c1c(NC(=O)Cc2ccccc2)sc2c1CCCC2 | inactive | inactive |
| Cc1ccc(C(C)c2ccc(=O)n(CC(=O)NCCc3ccccc3)n2)cc1 (stereo not drawn) | inactive | inactive |
| N#Cc1ccc(S(=O)(=O)N2CCN(S(=O)(=O)c3ccc4c(c3)OCCO4)CC2)cc1 | inactive | inactive |
| O=C(Nc1cccnc1)C1CCCCC1 | inactive | inactive |
| O=C1c2ccccc2C(=O)N1c1cnc2ccccc2c1 | inactive | inactive |
| COc1ccc(CC(=O)Nc2nc(-c3ccc4c(c3)CCN4C(=O)c3ccccc3C)c(C)s2)cc1 | inactive | inactive |
| O=C(Nc1ccc(S(=O)(=O)Nc2nccs2)cc1)c1ccnc(-c2ccccc2)c1 | inactive | inactive |
| Cc1nnc(-c2cnn(C)c2N)n1CCCc1cccnc1 | inactive | inactive |
| O=S(=O)(c1ccc2c(c1)OCCO2)N1CCN(S(=O)(=O)c2ccccc2Cl)CC1 | inactive | inactive |
| Cc1ccc(-c2nn(CC(=O)N(C)C(C)c3ccco3)c(=O)cc2C)cc1 (stereo not drawn) | inactive | inactive |
| Cc1ccc(C2N=C(Nc3nc4ccccc4o3)NC3=C2C(=O)CCC3)s1 (stereo not drawn) | inactive | inactive |
| O=S1(=O)N=C(Oc2cccc(-c3ccccc3)c2)c2ccccc21 | inactive | inactive |
